The text below walks through data of PubChem BioAssay (NCATS).

Experiment [1] concerns the target Lysosomal acid glucosylceramidase (Homo sapiens) (UniProt P04062). Put plainly: Glucocerebrosidase-p2 (AID 348; in the data active = potency below about 10 µM; note: potency is the fitted concentration of half-maximal effect). Particulars: purified GBA, blue fluorogenic substrate, 40 min. Summed up:
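Normal human glucocerebrosidase (0.2 nM) with blue fluorogenic substrate (80 uM final) in citrate/phosphate pH 5.9 with 10mM sodium taurocholate, 0.01% tween-20; 40 min RT, NaOH/glycine stop; fluorescence Ex 365/Em 440; AC50 from a titration from 0.6 nM upwards.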

The nature of experiment [2]: AP1 Signaling Pathway (AID 357). Note: % is set by controls: 0 for no effect and ±100 for the full control effect. Particulars: ME-180 AP-1-bla reporter, EGF-induced, beta-lactamase ratio, 5 h; at 7.69 µM (top of the series) unless noted. Summed up: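 Read-out was the 460nm/530nm emission ratio (excitation 405nm) after CCF4 loading for 2.5 hours at room temperature. Cells carried an AP-1-driven beta-lactamase reporter, were stimulated with EC50 EGF plus compound for 5 hours, and AC50 values came from titrations.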

Experiment [3] in a line: Stat Signaling Pathway (AID 446).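 Note: ME-180 cervical cancer cells given 40 pM IL-6 alongside compound; SIE-controlled beta-lactamase reporter measured as 460/530 nm FRET emission ratio; % is set by controls: 0 for no effect and ±100 for the full control effect.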 To be noted: ME-180 (cervical carcinoma) SIE beta-lactamase reporter, IL-6 stimulated, 5 h; at 7.69 µM (top of the series) unless noted. The gist of the method:
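Compound effects on IL-6-induced STAT reporter activity were measured in ME-180 cells. After overnight culture, cells were co-treated with 40 pM IL-6 for 5 hrs before beta-lactamase substrate loading at room temperature.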

Experiment [4] concerns the target Glucocorticoid receptor (Homo sapiens) (UniProt P04150). Put plainly: GR-EFC Redistribution (AID 451; calls by dose curve; note: potency is the fitted concentration of half-maximal effect). Particulars: CHO-K1 GR-EFC translocation, beta-gal luminescence, 2 h. The gist of the method: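 CHO-K1 cells expressing nuclear EA and GR-ED fragments of b-gal; compounds titrated up to 46 uM final, 2 h at 37 C. GR nuclear translocation read as complemented b-gal luminescence after 1 h RT detection.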

Experiment [5] has as its target Mitogen-activated protein kinase 10 (Mus musculus) (UniProt Q61831). Put plainly: JNK3 AlphaScreen Assay (AID 530).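 Note: kinase came from lysate of stimulated human HepG2 cells; signal reports phosphorylation of biotinylated GST-cJun 1-79 at Ser73 with 10 µM ATP; % is set by controls: 0 for no effect and ±100 for the full control effect.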 Particulars: JNK3 lysate, c-Jun phosphorylation; series mostly up to 57.1 µM. Summed up:
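Activity was read by AlphaScreen after JNK3-containing HepG2 lysate (cytokine pre-activated) phosphorylated biotinylated GST-cJun with 10 uM ATP at room temperature. Phospho-Ser73 cJun antibody with Protein-A acceptor beads provided detection.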

Experiment [6] is described as follows: qHTS Assay for Lipid Storage Modulators (AID 1519; calls by dose curve). To be noted: Drosophila S3 cells, BODIPY lipid droplet/cell ratio, laser cytometry, cells loaded with oleic acid; for activity change, negative = inhibition: at 57.5 µM (top of the series). The gist of the method:
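Cells seeded at 5,000 per well were treated with compounds over a concentration series and loaded with oleic acid (400 uM, as added). Lipid droplet fluorescence (488 nm excitation, 500-530 nm channel) was read by laser-scanning cytometry and normalized to 20 uM Triacsin C.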
(Quantitative high-throughput screening tests each substance at several concentrations.)

The nature of experiment [7]: Primary qHTS for small molecule stabilizers of the endoplasmic reticulum resident proteome: Secreted ER Calcium Modulated Protein (SERCaMP) assay (AID 1508630; active = well fitted curve in the direction sought with a large enough effect; an effect the other way counts as inactive or inconclusive; note: % is set by controls: 0 for no effect and ±100 for the full control effect). To be noted: SH-SY5Y GLuc-SERCaMP (Gaussia luciferase released on ER calcium loss) secretion, thapsigargin, luminescence; series mostly up to 38.4 µM. The gist of the method:
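The SH-SY5Y reporter protocol was run at 3 concentrations up to 38.3 uM (primary) or 11 concentrations (follow-up): 16 h compound, 100 nM thapsigargin for 4 h, then extracellular luciferase luminescence.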

The nature of experiment [8]: NFAT Signaling Pathway (AID 444). To be noted: Jurkat NFAT-bla M1, carbachol, beta-lactamase ratio, 5 h; at 7.69 µM (top of the series) unless noted. Summed up: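 Jurkat cells with NFAT-driven β-lactamase reporter and co-expressed M1 receptor, stimulated with carbachol (final 1 uM, ~EC50), compound titration, 5 h at 37 °C. CCF4 loaded 1 h at RT; 460/530 nm ratio gave %activity and AC50.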

Experiment [9] deals with 3',5'-cyclic-AMP phosphodiesterase 4B (Homo sapiens) (UniProt Q07343). Nature of the experiment: qHTS Assay for Inhibitors of PDE-IV (AID 607; active = well fitted activation curve with a large enough effect in the main read-out, with a control signal flat, not every such curve was filed as active; note: % of control where 0% means no effect). To be noted: HEK293 ACTOne CNG channel cells, membrane potential fluorescence; series mostly up to 22.9 µM. Summed up:
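ACTOne HEK293 cells carry a modified cAMP-gated CNG channel and express endogenous PDE4; plated 1000 cells/well, compounds up to 22.9 uM final. Membrane-potential dye fluorescence (ex 535/em 590) was read; parental cells received 10 uM forskolin + 100 uM RO 20-1724.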

Experiment [10] deals with Cytochrome P450 3A4 (Homo sapiens) (UniProt P08684). Put plainly: qHTS Assay for Activators of Cytochrome P450 3A4 (AID 885; active = well fitted curve in the direction sought with a large enough effect; an effect the other way counts as inactive or inconclusive; note: potency is the fitted concentration of half-maximal effect; nearly all actives have a fitted effect of over 65% in size). Particulars: recombinant CYP3A4, Luciferin-PPXE luminescence, 60 min; series mostly up to 57.1 µM. The gist of the method: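 CYP3A4 activity: Luciferin-PPXE O-dealkylation, 25uM substrate, 200mM KPO4, RT throughout. Read-out is luciferase luminescence; higher values reflect activation.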

Experiment [11] deals with Cytochrome P450 2D6 (Homo sapiens) (UniProt P10635). Nature of the experiment: qHTS Assay for Inhibitors and Substrates of Cytochrome P450 2D6 (AID 891; active = well fitted curve in the direction sought with a large enough effect; an effect the other way counts as inactive or inconclusive; note: potency is the fitted concentration of half-maximal effect; nearly all actives have a fitted effect of over 60% in size). Particulars: recombinant CYP2D6, luciferin-ME EGE luminescence; series mostly up to 57.1 µM. The gist of the method: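 Luminescent read-out of luciferin formed by 5 nM human CYP2D6 demethylating 30 uM Luciferin-ME EGE (Km level) over 60 min at room temperature after NADPH regeneration addition. Data normalized to full inhibition by 1.43 uM quinidine.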

[12] abbreviates: measured here: cell count channel max response.
[13] abbreviates: measured here: lipid channel max response.

Records with an inconclusive call do not appear. The source made the active and inactive calls. Unless noted, calls come from the whole dose curve; as a rule, active = well fitted curve in either direction with a large enough effect (not every such curve was filed as active); inconclusive = small, poorly fitted or top-dose-only effect, or another doubt; inactive = flat fitted curve, though single readings scatter.

Lysosomal acid glucosylceramidase (Homo sapiens), sequence (P04062 whole entry, looked up): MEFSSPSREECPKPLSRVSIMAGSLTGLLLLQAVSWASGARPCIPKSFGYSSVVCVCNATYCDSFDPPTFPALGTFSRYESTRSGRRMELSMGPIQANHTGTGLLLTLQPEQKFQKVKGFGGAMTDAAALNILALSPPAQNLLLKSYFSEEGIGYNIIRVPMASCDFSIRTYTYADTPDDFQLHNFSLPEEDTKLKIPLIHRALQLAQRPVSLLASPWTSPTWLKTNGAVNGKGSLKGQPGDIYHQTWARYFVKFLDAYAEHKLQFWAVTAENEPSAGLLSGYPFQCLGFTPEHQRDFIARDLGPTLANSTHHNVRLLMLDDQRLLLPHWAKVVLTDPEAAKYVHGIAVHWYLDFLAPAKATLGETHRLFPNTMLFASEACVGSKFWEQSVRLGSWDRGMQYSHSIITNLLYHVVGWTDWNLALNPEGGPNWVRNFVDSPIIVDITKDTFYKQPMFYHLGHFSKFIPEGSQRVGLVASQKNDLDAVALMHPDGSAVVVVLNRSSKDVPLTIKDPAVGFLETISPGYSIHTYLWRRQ
Glucocorticoid receptor (Homo sapiens), sequence (P04150 whole entry, looked up, the tested form may be a part): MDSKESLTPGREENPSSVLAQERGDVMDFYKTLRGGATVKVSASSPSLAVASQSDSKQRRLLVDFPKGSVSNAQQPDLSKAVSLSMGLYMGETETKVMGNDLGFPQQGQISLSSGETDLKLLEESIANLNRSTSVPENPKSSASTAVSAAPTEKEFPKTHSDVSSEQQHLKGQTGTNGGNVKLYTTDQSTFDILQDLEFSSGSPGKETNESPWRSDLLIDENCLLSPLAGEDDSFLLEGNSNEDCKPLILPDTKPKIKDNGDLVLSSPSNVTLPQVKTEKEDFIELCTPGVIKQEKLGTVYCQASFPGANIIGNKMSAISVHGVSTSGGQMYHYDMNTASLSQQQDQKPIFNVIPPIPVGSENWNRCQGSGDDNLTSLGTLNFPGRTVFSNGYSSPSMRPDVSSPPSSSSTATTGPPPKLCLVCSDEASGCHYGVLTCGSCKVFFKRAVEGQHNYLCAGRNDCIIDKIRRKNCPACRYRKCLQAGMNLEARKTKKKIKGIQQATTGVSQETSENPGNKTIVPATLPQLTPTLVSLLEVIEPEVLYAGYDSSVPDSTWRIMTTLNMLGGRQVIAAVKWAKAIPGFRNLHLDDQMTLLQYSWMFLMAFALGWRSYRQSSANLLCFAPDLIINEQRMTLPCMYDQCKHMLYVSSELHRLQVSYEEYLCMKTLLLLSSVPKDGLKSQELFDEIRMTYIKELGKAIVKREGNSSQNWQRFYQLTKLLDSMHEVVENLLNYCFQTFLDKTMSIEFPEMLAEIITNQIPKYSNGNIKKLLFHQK
3',5'-cyclic-AMP phosphodiesterase 4B (Homo sapiens), sequence (Q07343 whole entry, looked up): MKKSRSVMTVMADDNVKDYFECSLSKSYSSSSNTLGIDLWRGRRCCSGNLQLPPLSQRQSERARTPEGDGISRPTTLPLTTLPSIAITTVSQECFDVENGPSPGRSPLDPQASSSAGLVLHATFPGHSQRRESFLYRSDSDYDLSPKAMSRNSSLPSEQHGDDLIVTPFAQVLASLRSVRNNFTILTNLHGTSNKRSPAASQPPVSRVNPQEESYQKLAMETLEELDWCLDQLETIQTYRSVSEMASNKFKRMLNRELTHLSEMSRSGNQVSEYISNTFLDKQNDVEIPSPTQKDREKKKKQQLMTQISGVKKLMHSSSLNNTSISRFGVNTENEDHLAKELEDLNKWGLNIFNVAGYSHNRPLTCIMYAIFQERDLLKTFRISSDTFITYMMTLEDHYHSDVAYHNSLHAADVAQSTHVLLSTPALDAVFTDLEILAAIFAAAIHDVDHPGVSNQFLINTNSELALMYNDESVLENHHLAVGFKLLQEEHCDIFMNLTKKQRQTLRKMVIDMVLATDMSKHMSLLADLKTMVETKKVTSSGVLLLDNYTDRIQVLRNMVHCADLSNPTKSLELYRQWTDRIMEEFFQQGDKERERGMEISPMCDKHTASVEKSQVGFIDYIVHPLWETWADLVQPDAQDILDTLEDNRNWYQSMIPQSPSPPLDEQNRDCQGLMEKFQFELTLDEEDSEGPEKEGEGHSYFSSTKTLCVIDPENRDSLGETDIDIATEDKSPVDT
Cytochrome P450 3A4 (Homo sapiens), sequence (P08684 whole entry, looked up): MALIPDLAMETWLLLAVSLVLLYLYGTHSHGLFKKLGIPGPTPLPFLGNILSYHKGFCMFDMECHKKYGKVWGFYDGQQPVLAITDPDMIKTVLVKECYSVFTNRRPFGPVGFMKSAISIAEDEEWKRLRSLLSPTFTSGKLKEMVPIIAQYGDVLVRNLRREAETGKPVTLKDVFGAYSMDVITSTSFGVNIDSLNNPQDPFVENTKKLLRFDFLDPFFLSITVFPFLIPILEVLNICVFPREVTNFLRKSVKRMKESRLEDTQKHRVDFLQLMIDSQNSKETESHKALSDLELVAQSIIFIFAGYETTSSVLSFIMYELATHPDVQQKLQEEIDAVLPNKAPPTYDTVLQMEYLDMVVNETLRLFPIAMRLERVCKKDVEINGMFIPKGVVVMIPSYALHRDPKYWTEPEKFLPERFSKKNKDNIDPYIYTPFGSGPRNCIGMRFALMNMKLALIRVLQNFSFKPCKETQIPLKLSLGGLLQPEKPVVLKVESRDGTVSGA
Cytochrome P450 2D6 (Homo sapiens), sequence (P10635 whole entry, looked up): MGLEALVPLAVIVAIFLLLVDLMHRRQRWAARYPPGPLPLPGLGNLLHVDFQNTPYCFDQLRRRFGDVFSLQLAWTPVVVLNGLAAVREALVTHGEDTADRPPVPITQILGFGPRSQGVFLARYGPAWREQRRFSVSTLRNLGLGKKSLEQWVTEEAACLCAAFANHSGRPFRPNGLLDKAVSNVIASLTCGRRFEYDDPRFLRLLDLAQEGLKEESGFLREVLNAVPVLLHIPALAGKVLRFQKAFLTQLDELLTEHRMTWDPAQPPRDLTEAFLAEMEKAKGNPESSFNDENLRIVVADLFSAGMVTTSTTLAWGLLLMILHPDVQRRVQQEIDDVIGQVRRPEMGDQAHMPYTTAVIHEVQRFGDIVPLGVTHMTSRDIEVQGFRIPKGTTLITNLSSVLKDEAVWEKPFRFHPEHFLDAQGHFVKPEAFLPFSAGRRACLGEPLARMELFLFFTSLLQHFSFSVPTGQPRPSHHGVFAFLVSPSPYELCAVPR

As for `COc1ccccc1CN1CC2(CCN(C(=O)c3cc(C(F)(F)F)cc(C(F)(F)F)c3)CC2)C1`, the values for the Potency in experiment [1] and in [4] were > 11.4 µM (inactive) and > 46 µM (inactive), respectively. In addition, the activity change, negative = inhibition was 1.43% (inactive) in [2] and -1.27% (inactive) in [6]. For the same molecule, the activity, negative = inhibition in [3] is 3.93% (inactive). For the same molecule, in experiment [5], the Potency result was “inactive”. Besides, the max response was determined as 11.2% in [6] (setting [12]) and 10.9% in experiment [6] (setting [13]). Besides, the result in experiment [7] was inactive.

Regarding `Cn1cccc1C(=O)N1CCC2(CC1)CN(C(c1ccccc1)c1ccccc1)C2`, the Potency in experiment [1] was > 11.4 µM (inactive); in experiment [4], > 46 µM (inactive); in experiment [10], 15.8 µM (active); in experiment [11], 3.16 µM (active). The activity change, negative = inhibition in [2] was 14.4% (inactive); in experiment [8], -18.7% (inactive); in experiment [6], -5.27% (inactive). The activity, negative = inhibition in experiment [3] is -4.09% (inactive). Moreover, the Potency entry in [5] and in experiment [9] was “inactive” in each case. The max response is -6.77% in experiment [6] (setting [12]) and -9.88% in [6] (setting [13]). Further, the outcome in experiment [7] was inactive.

For `CS(=O)(=O)N1CCC2(CCCN(Cc3ccccc3)C2)CC1`, the Potency was > 11.4 µM (inactive) in experiment [1] and > 46 µM (inactive) in experiment [4]. Besides, the activity change, negative = inhibition in [2] was -13.8% (inactive); in experiment [6], 0.839% (inactive). Further, the activity, negative = inhibition in [3] was -2.17% (inactive). Besides, the Potency result in [5] and in experiment [9] was “inactive” throughout. The max response in experiment [6] (setting [12]) came out at 10.5%; in [6] (setting [13]), 13.7%. For the same molecule, the result in [7] was inactive.

As to `Cn1cccc1C(=O)N1CCC2(CC1)CCN(c1ccncc1)CC2`, the Potency in experiment [1] was > 11.4 µM (inactive); in [4], > 46 µM (inactive). For the same molecule, the activity change, negative = inhibition is -0.611% (inactive) in [2] and 1.02% (inactive) in [6]. For the same molecule, the activity, negative = inhibition in experiment [3] was 6.85% (inactive). Further, the Potency result in experiment [5] and in experiment [9] was “inactive” in each case. Moreover, the max response was -0.0216% in [6] (setting [12]) and 2.95% in experiment [6] (setting [13]). Moreover, the outcome in [7] was inactive.

`N#Cc1ccc(CN2CCC3(CCNCC3)CC2)cc1`: the Potency in [1] is > 11.4 µM (inactive); in experiment [4], > 46 µM (inactive). Further, the activity change, negative = inhibition is 1.45% (inactive) in experiment [2] and 1.87% (inactive) in [6]. Besides, in [3], the activity, negative = inhibition was 2.48% (inactive). Moreover, the Potency entry in experiment [5] and in experiment [9] was “inactive” each time. In addition, the max response in experiment [6] (setting [12]) worked out at 9.11%; in [6] (setting [13]), 14.9%. For the same molecule, the outcome in [7] was inactive.

With `CC(=O)N1CCC2(CCCN(Cc3ccc(C#N)cc3)C2)CC1`, the Potency in [1] is > 11.4 µM (inactive); in [4], > 46 µM (inactive). The values for the activity change, negative = inhibition in experiment [2] and in [6] were 1.53% (inactive) and 4.86% (inactive), respectively. In addition, the activity, negative = inhibition in experiment [3] was 6.73% (inactive). For the same molecule, the Potency entry in experiment [5] and in experiment [9] was “inactive” in each case. Also, the max response in experiment [6] (setting [12]) came out at 10.3%; in [6] (setting [13]) it was 18.3%. Also, the outcome in experiment [7] was inactive.

With `O=C(c1cnccn1)N1CCC2(CC1)CN(c1ncccn1)C2`, the values for the Potency in [1] and in experiment [4] were > 11.4 µM (inactive) and > 46 µM (inactive), respectively. The values for the activity change, negative = inhibition in experiment [2] and in experiment [6] were -12.2% (inactive) and 6.01% (inactive), respectively. Besides, in experiment [3], the activity, negative = inhibition is 21.6% (inactive). Further, the Potency entry in experiment [5] and in experiment [9] was “inactive” each time. Further, the max response stood at 6.2% in experiment [6] (setting [12]) and 15.3% in experiment [6] (setting [13]). Moreover, the result in experiment [7] was inactive.

With `Cn1cccc1C(=O)N1CCC2(CCN(Cc3ccc(C#N)cc3)CC2)CC1`, the Potency is > 11.4 µM (inactive) in experiment [1] and > 46 µM (inactive) in experiment [4]. The figures for the activity change, negative = inhibition in experiment [2] and in experiment [6] were 11.1% (inactive) and 0.873% (inactive), respectively. Besides, in [3], the activity, negative = inhibition is -2.38% (inactive). Besides, the Potency entry in experiment [5] and in [9] was “inactive” each time. Besides, the max response was 7.43% in experiment [6] (setting [12]) and 9.77% in experiment [6] (setting [13]). Moreover, the result in experiment [7] was inactive.
